Results from PubChem BioAssay AID743279 (National Center for Advancing Translational Sciences (NCATS), 2014).
Hit rate of the full screen: of about 360,000 compounds, about 17,000 (4.7%) were called active. Roughly 5% stayed inconclusive and do not appear here. No stated cut-off is given here; in the data, active means activity change below about -50%; inconclusive means mostly about -30% to -49%; inactive means weaker than that. What follows is part of a selection rich in actives, with near analogues and random picks from the rest.

Experiment: qHTS for Inhibitors of Inflammasome Signaling: IL-1-beta AlphaLISA Primary Screen
Details: THP-1 LPS/ATP IL-1B secretion, 16 h; at 57.5 µM, stronger effect = lower value
Summary of the method: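 Secreted IL-1B measured by AlphaLISA bead assay after 16 h compound exposure of THP-1 cells; compounds (final up to 57.5 uM) added 1 h before LPS (250 ng/mL) and ATP (1.25 mM) stimulation; lower signal means less secretion.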
On the % scale 0 is the no-effect control and ±100 the full control effect.

Activity change, inactive:
COc1ccc(C(C)(O)c2nc(-c3ccc(C)c(C)c3)cs2)cc1 (stereo unspecified) 22%
CC(=O)c1c(C)[nH]c(C(=O)COC(=O)c2cccs2)c1C 17.9%
O=C1CCCC2=C1C(c1ccccc1)n1c(s/c(=C/c3cccc(F)c3)c1=O)=N2 (stereo unspecified) 2.6%
Cc1nn(CC(=O)Nc2ccc(F)cc2)c(=O)c2ccccc12 -1.55%
CC(=O)Nc1ccc2nc(NC(=O)CS(=O)(=O)c3ccc(F)cc3)sc2c1 2.42%
COC(=O)c1ccc(C23CC4(C2)[C@H](CN(Cc2cccnc2)[C@@H]4c2ccccc2)C3c2ccc(Cl)nc2)cc1 (stereo partly specified) 24%
Cc1ccc(C(CNC(=O)Nc2ccccc2)N2CCN(C)CC2)cc1 (stereo unspecified) -19.3%
O=C(NC1CCCC1)C1c2ccccc2OCC(=O)N1Cc1ccccc1 (stereo unspecified) 27.8%
COCCN(C(=O)c1ccco1)c1nnc(-c2ccc(OC)cc2)s1 -3.55%
COCC1CCCCN1C(=O)c1cc(COc2ccc(C)c(C)c2)on1 (stereo unspecified) 22.6%
COc1cccc(/C=C2/SC(=S)N(CC(=O)NC3C=CS(=O)(=O)C3)C2=O)c1 (stereo unspecified) -11%
Cc1cc(Br)cn2c(Cc3ccccc3C(F)(F)F)c(C3CCCCC3)nc12 1.07%
COC(=O)CCc1sc(Nc2ccc(Br)cc2)nc1-c1ccc(OC)cc1 -13.7%
Cc1nn(C)cc1S(=O)(=O)N1CCN(c2ccc(F)cc2)CC1 1.55%
OC[C@@H]1CN(Cc2cccs2)C[C@H](n2cnc3c(Nc4ccccc4)ncnc32)O1 8.21%
N#CCCC(C#N)(c1cccnc1)N1CCOCC1 (stereo unspecified) 2.31%
CNS(=O)(=O)c1cccc(C(=O)OCC(=O)N2c3ccccc3NC(=O)C2(C)C)c1 11.2%
CC1=CC(=NNS(=O)(=O)c2ccc([N+](=O)[O-])cc2)CC(C)(C)C1 8.3%
O=C(Nc1nnc(CCOCCOCCc2nnc(NC(=O)c3ccco3)s2)s1)c1ccco1 -5.99%
COc1ccc(NC(=O)C2Cc3c(-c4ccc5c(c4)OCO5)ccnc3O2)cn1 (stereo unspecified) 22.6%
CCCCN1C(N)=NC[C@@H]1Cc1ccccc1 5.9%
COc1ccc(CNC(=O)C2CCN(C(=O)c3ccccc3)CC2)cc1 0%
CC(C)(C)S(=O)N1Cc2cc(C(=O)NCCCN3CCOCC3)nc(-c3cccc(-c4cc5ccccc5o4)c3)c2[C@H]1CCO (stereo partly specified) -27.7%
O=C(Nc1ccc(Cl)cc1)c1csc([C@H]2C[C@H](O)[C@@H](CO)O2)n1 17.6%
Nc1ncnc2c1ncn2[C@@H]1O[C@H](C(=O)N2CCCN(Cc3ccccc3F)CC2)[C@@H](O)[C@H]1O 2.81%
CCCCN1CC(COc2ccccc2)Oc2cccc(F)c2S1(=O)=O (stereo unspecified) -1.95%
CCN(C(=O)CN1C(=O)/C(=C/c2ccc(F)cc2)SC1=S)C1CCS(=O)(=O)C1 (stereo unspecified) 0%
CCOc1ccc(S(=O)(=O)NCC2CCCO2)cc1 (stereo unspecified) 6.01%
COc1ccc(C(C)=O)cc1COc1ccc(Cl)c(C)c1 -8.14%
O=C(NCCc1ccc(F)cc1)c1ccc(S(=O)(=O)N2CCCCC2)cc1 7.26%
COc1ccccc1Oc1ccc(S(=O)(=O)Nc2cccnc2)cc1 -2.24%
NS(=O)(=O)c1ccc(NC(=O)/C=C/c2ccccc2Cl)cc1 -17.1%
Cc1ccc(S(=O)(=O)CCC(=O)Nc2nnc(CC(C)C)s2)cc1 -3.21%
CCCS(=O)(=O)Nc1ccc(-c2cn3c(n2)SCC3)cc1 -1.84%
COc1ccc(OC)c(CN2C(=O)CCC2(C)c2nnnn2Cc2ccccc2)c1 (stereo unspecified) 0%
Cc1cc(N2CCCC2)ccc1NC(=O)COc1ccc(Cl)cc1 2.28%
O=C(Nc1cc(F)ccc1F)c1ccc2c(=O)n3c(nc2c1)CCC3 -13.9%
COc1ccc(OC)c(NC(=O)C2CCCN2S(=O)(=O)c2ccc3c(c2)CC(C)N3C(C)=O)c1 (stereo unspecified) 11.5%
Cc1sc2nc(-c3ccccc3F)oc(=O)c2c1C 43.9%
Cc1ccc(S(=O)(=O)N2C[C@]3(O)C[C@@H]4C(=O)N(c5ccccc5)C(=O)[C@@H]4C[C@]3(OC(=O)NC3CC3)C2)cc1 -19.7%
O=C(CCNS(=O)(=O)c1ccccc1)NCCCc1ccccc1 14.3%
Cc1cc(C)c(S(=O)(=O)NN=C2c3ccccc3[C@H]3Cc4csc[n+]4[C@@H]23)c(C)c1 -3.78%
CS(=O)(=O)/C(C#N)=C/c1cccn1S(=O)(=O)c1ccc([N+](=O)[O-])cc1 -25.1%
N#Cc1ccc(OCC(=O)NC(=O)NC2CCS(=O)(=O)C2)cc1 (stereo unspecified) -12.4%
COc1ccc(S(=O)(=O)N2CCCCC2c2cc(C(=O)NCc3ccc(F)cc3)no2)cc1 (stereo unspecified) -1.6%
C[C@@H]1Cn2cnc(C(=O)Nc3ccc(CNC(=O)OC(C)(C)C)cc3)c2C(=O)N1 -13.5%
COc1ccc(NC(=O)C2(C)Cc3c(-c4cccc(NC(C)=O)c4)ccnc3O2)cc1OC (stereo unspecified) -4.57%
CC1(C)CC(=O)C=C(c2ccc(COC(=O)c3cc(F)cc(F)c3)cc2)C1=O 16.9%
CCCCc1nccn1CCn1ccnc1CCCC -1.41%
CCN(CC)CCCN1C(=O)C(=O)/C(=C(/O)c2c(C)nc3ccccn23)C1c1ccc(C)o1 (stereo unspecified) -3.42%
Cc1ccc(-c2nc(C)sc2CC(=O)OCC(=O)Nc2c(F)cccc2F)cc1 8.31%
Cc1ccc(S(=O)(=O)Nc2ccccc2CNc2c(C)n(C)n(-c3ccccc3)c2=O)cc1 -4.94%
COc1ccc(C(=O)COC(=O)c2nn(C)c(=O)c3ccccc23)c(OC)c1 -0.449%
CN1OC[C@@H]2CN(C(=O)c3cccc4ccccc34)[C@H](c3ccc(N4CCCCC4)cc3)C[C@@H]21 -28.3%
CC(Sc1ccc(S(=O)(=O)N2CCN(C)CC2)cn1)C(=O)NC1CCCC(C)C1C (stereo unspecified) -7.4%
CCCn1nnnc1NC(=O)COc1ccc(Cl)cc1C -5.09%
Cc1cc(C)cc(NC(=O)C2CCCN(S(=O)(=O)c3ccc4[nH]c(=O)ccc4c3)C2)c1 (stereo unspecified) -11.9%
COc1ccc(CNC(=O)C2CCN(S(C)(=O)=O)CC2)cc1 14.1%
O=[N+]([O-])c1ccccc1/C=C/CN1CCC(O)CC1 7.25%
CCCNC(=O)C1(C)CCN(C(=O)c2ccccc2OC(F)(F)F)C1 (stereo unspecified) 15.8%
CCCN1CCn2c3c(c4cc(Br)ccc42)CCCC31 (stereo unspecified) 42.1%
O=C1C=C(NS(=O)(=O)c2ccccc2)C(=O)c2ccccc21 -0.814%
O=C(NNC(=O)c1ccc2ccccc2c1)c1ccc(Cl)cc1 -7.64%
Cc1nc(Nc2ccccc2C)c2cnn(C)c2n1 5.45%
CCCn1c(N)c(C(=O)CSc2nnc(Cc3cccs3)n2C2CC2)c(=O)[nH]c1=O -3.66%
CCCCC(O)C1=C[N+](=O)CC=C1 (stereo unspecified) -4.88%
COc1ccc(CCNC(=O)CN2C(=O)COc3ccc(S(=O)(=O)N4CCCC4)cc32)cc1OC -11.4%
Cc1ccc(C(=O)N/C(=C\c2cn(S(=O)(=O)N(C)C)c3ccccc23)C(=O)N2CCCC2)cc1 -17.6%
Cc1ccc(C(O)c2ncc(-c3ccccc3F)[nH]2)cc1F (stereo unspecified) 0.413%
COCC(=O)N(C)C[C@H]1Oc2cc(Br)ccc2S(=O)(=O)N([C@H](C)CO)C[C@H]1C 20.9%
C[C@H](NC(=O)CC[C@H]1O[C@@H](n2ccc(=O)[nH]c2=O)[C@H](O)[C@@H]1O)c1cccc2ccccc12 0%
C=CCNc1nc(N)c([N+](=O)[O-])c(NC2CCCCC2)n1 66.3%
Cc1cccc(N2C(=O)c3ccc(C(=O)Nc4cccc(C(=O)O)c4)cc3C2=O)c1 10.8%

Activity change, active:
CCCn1c(=N)n(CC(=O)c2ccc(Cl)c(Cl)c2)c2ccccc21 -91.6%
COc1ccc2cc1Oc1ccc(cc1)C[C@H]1c3cc(c(OC)cc3CCN1C)Oc1c(O)c(OC)cc3c1[C@H](C2)N(C)CC3 -107%
O=C(Nc1ccccc1)Nc1ccccc1C(=O)NCc1ccco1 -56.9%
CN(C)CCNC(=O)c1ccc(Cl)c2cc3ccccc3nc12 -112%
O=C(Cc1ccc(Cl)c(Cl)c1)Nc1ccc(SC(F)F)cc1 -96%
O=C(O)c1ccc(NC(=O)c2cn(-c3ccccc3)nc2-c2ccc(Cl)cc2)cc1 -53.3%
Cc1c(CN2CCC(CO)(CCOc3ccccc3)CC2)[nH]c2ccc(Cl)cc12 -96.7%
Cc1cccc(NC(=O)c2ccc([N+](=O)[O-])o2)c1 -102%
CN1C(c2ccc(F)cc2)=CS/C1=C(/C#N)c1nnc2n1-c1ccccc1SC2 -68.6%
COc1cccc(-c2ccc(SCC(=O)N3CCN(c4ccccc4)CC3)nn2)c1 -69.3%
O=C1[C@@H](c2ccccc2)[C@@H](c2ccccc2)N1c1cccnc1 -68.8%
CCc1ccc(CNC(=O)C2CCN(c3nnc(C)c4c(C)n(-c5ccc(C)cc5)nc34)CC2)cc1 -55%
O=C(c1ccc(Cl)cc1)c1ccc(OCC(O)CN2CCCCC2)cc1 (stereo unspecified) -52.5%
CCc1cc(C(=O)c2ccc(OC)cc2)c(NC(=O)CN2CCN(C)CC2)s1 -54.3%
COc1ccccc1CSc1nc2ccccc2[nH]1 -54.1%
Cc1cc(O)ccc1-c1cc(C(=O)NCc2cc(C(F)(F)F)cc(C(F)(F)F)c2)[nH]n1 -53.4%
C/C(=N\N=C(N)N)c1ccc(Cl)cc1 -86.4%
O=C(Nc1ccc(F)c([N+](=O)[O-])c1)C1CC(=O)N(Cc2ccccc2)C1 (stereo unspecified) -91%
